Measurements reported in PubChem BioAssay (Tox21).
Records with an inconclusive call do not appear. Entries that show only a call come without a potency. The source made the active and inactive calls. The call rests on the fitted dose curve; in most records, active means well fitted cell-killing curve with a large enough effect in the repeat runs (not every such curve was filed as active); inconclusive means weak or mixed curves, or effect the other way; inactive means no such curve, though single readings can be large or run the other way.

test: qHTS assay to identify small molecule antagonists of the farnesoid-X-receptor (FXR) signaling pathway - cell viability counter screen (AID 743221); settings: FXR-bla HEK293T viability, CellTiter-Glo luminescence, 16 h; series mostly up to 62.6 µM; further: nearly all actives have a fitted effect of over 50% in size
Text: National Center for Advancing Translational Sciences [NCATS]
NIH Chemical Genomics Center [NCGC]
U.S. Environmental Protection Agency [EPA]
National Institutes of Environmental Health Sciences [NIEHS]
National Toxicology Program [NTP]
U.S. Food and Drug Administration [FDA]
The farnesoid-X-receptor (FXR), a nuclear hormone receptor, is highly expressed in liver, intestine, kidney and adrenal cortex. Natural ligands of FXR are the bile acids (Cholic acid, Chenodeoxy cholic acid etc). FXR is an important regulator of diverse metabolic pathways, including the bile acid homeostasis, lipid and glucose metabolisms. FXR regulates the expression of target genes by binding either as a monomer or as a heterodimer with the retinoid X receptor (RXR). Numerous studies have reported that FXR exerts protective function during cholestasis, diabetes, liver regeneration, and cancer. To identify compounds that inhibit FXR signaling, GeneBLAzer FXR-UAS-bla HEK 293T cell line (Invitrogen, Carlsbad, CA) containing a beta-lactamase reporter gene under the control of a UAS response element was used to screen the Tox21 10K compound library. The cytotoxicity of the Tox21 compound library against the FXR-bla cell line was tested in parallel by measuring the cell viability using CellTiter-Glo assay in the same wells.
Tox21 Assay Protocol Summary:
FXR-bla cells were dispensed at 5000 cells/5uL/well in 1536-well black wall/clear bottom plates using a Multidrop Combi (Thermo Fisher Scientific, Waltham, MA) dispenser. After the assay plates were incubated at 37 C and 5% CO2 for 5 h, 23 nL of compounds dissolved in DMSO, positive controls or DMSO only was transferred to the assay plate by a Pintool station (Kalypsys, San Diego, CA), followed by addition of 1 uL Chenodeoxycholic acid (50 uM, final concentration in the wells). The assay plates were incubated at 37C for 16 h. After 1 uL of LiveBLAzerTM B/G FRET substrate was added using a Bioraptr Flying Reagent Dispenser (FRD) workstation (Beckman Coulter, Indianapolis, IN), the plates were incubated at room temperature for 2 h, and fluorescence intensity was measured by an Envision plate reader (PerkinElmer, Shelton, CT). For cell viability readout that measures cytotoxicity, 4uL/well of CellTiter-Glo reagent was added into the assay plates using a Bioraptr FRD. After 30 min incubation at room temperature, the luminescence intensity in the plates was measured using a ViewLux plate reader (PerkinElmer).

| SMILES | Potency |
| --- | --- |
| COC(=O)CC(=O)OC | inactive |
| c1ccc2ncccc2c1 | inactive |
| Cc1ccc(S(=O)(=O)O)cc1C | inactive |
| O=S1(=O)CCCO1 | inactive |
| C=C[C@H]1CN2CC[C@H]1C[C@@H]2[C@@H](O)c1ccnc2ccc(OC)cc12 | inactive |
| COc1ccc(-c2coc3cc(O)cc(O)c3c2=O)cc1 | inactive |
| CCCCCCCCCCC(CO)CCCCCCCC (stereo not given) | inactive |
| COC(=O)c1ccc(C)cc1 | inactive |
| C=CC(C)(O)CCC=C(C)C (stereo not given) | inactive |
| CC(C)[C@@H]1CC[C@@H](C)CC1=O | inactive |
| Nc1cc([N+](=O)[O-])ccc1C(=O)O | inactive |
| Brc1nc2ccccc2s1 | inactive |
| c1ccc2c(c1)[nH]c1ccccc12 | inactive |
| COc1cc([C@H]2Oc3cc([C@H]4Oc5cc(O)cc(O)c5C(=O)[C@@H]4O)ccc3O[C@@H]2CO)ccc1O | inactive |
| C[C@]12CC[C@@H]3c4ccc(O)cc4CC[C@H]3[C@@H]1CC[C@H]2O | inactive |
| CC(C)(C)c1cccc(C(C)(C)C)c1O | inactive |
| C=C[Si](OCCOC)(OCCOC)OCCOC | inactive |
| CCO[Si](CCCNC(N)=O)(OCC)OCC | inactive |
| Cc1ccc(S(=O)(=O)NCl)cc1 | inactive |
| CCCCCCOCCOCCO | inactive |

| SMILES | Potency |
| --- | --- |
| Clc1ccc(Sc2cc(Cl)c(Cl)cc2Cl)cc1 | inactive |
| CCCN1C=CN(C)C1 | inactive |
| CCOC(=O)C(C)Oc1ccc(Oc2cnc3cc(Cl)ccc3n2)cc1 (stereo not given) | inactive |
| Cc1ccc(C)c(O)c1 | inactive |
| O=C(O)CCCCCCCCCCCC(=O)O | inactive |
| CN1CCOCC1 | inactive |
| CC(=O)O[C@]1(C(C)=O)CC[C@H]2[C@@H]3C=C(Cl)C4=CC(=O)CC[C@]4(C)[C@H]3CC[C@@]21C | inactive |
| O=[Se](O)O | inactive |
| Cc1ccc(C(C)(C)C)c(O)c1 | inactive |
| CC(C)(Oc1ccc(Cl)cc1)C(=O)O | inactive |
| O=C(O)c1ccc(O)cc1 | inactive |
| CC(=O)[C@H]1CC[C@H]2[C@@H]3CC=C4C[C@@H](O)CC[C@]4(C)[C@H]3CC[C@]12C | inactive |
| Cc1ccc(/C(=C\CN2CCCC2)c2ccccn2)cc1 | inactive |
| CCCCCCCCCCCCCO | inactive |
| CC1(C)NC(=O)N(c2ccc([N+](=O)[O-])c(C(F)(F)F)c2)C1=O | inactive |
| CC/C=C\C/C=C\C/C=C\CCCCCCCC(=O)O | inactive |
| Cc1ccc(N)c([N+](=O)[O-])c1 | inactive |
| C=CN1CCCC1=O | inactive |
| CNC[C@H](O)c1ccc(O)c(O)c1 | inactive |
| CCCCCC1C(=O)CCC1CC(=O)OC (stereo not given) | inactive |
